This passage reports binding signal results from paper PMC7862700, “An all-to-all approach to the identification of sequence-specific readers for epigenetic DNA modifications on cytosine”.

What all share (assay): DAPPL (digital affinity profiling via proximity ligation, sequencing); 10 mM Tris-HCl pH 7.5, 50 mM NaCl, 1 mM DTT, 4% glycerol, room temperature, 30 min; GST-TFs on glutathione beads, 16-mer random dsDNA library, 0.1% formaldehyde crosslink after washing; high values mean tight binding
For one assay, the target named is T1, FLI1 (Homo sapiens, UniProt Q01543 1-452).
T1 sequence: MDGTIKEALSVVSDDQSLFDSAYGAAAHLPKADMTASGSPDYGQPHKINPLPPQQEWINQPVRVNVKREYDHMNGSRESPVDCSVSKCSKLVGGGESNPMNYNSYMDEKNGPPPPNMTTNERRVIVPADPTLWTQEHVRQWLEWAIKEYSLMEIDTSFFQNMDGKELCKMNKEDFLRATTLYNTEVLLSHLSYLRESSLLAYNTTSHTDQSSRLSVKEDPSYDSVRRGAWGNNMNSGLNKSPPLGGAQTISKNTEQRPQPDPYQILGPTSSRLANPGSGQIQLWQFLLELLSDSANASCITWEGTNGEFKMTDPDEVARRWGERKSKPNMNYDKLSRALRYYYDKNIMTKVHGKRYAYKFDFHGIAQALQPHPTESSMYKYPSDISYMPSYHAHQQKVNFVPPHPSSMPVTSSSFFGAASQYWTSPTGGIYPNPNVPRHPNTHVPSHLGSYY
To be noted: protein: recombinant; tags: N-terminal GST; dsDNA, one strand shown. The method, boiled down:
(§1)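 Pools were built from human transcription factors expressed in yeast as GST fusions, captured on glutathione beads and DNA-barcoded, along with a tag-only sample. Incubation with 200 nmole of a 16-mer random double-stranded DNA library lasted 30 min at room temperature in Tris/NaCl/DTT/glycerol buffer, and was followed by washing, 0.1% formaldehyde crosslinking, proximity ligation, PCR amplification and Illumina NextSeq500 sequencing. Binding signal is the quotient of each hexamer's read frequency for a factor and its frequency for the tag-only sample.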

The target of another assay is T2, ELK1 (Homo sapiens, UniProt P19419 1-428).
T2 sequence: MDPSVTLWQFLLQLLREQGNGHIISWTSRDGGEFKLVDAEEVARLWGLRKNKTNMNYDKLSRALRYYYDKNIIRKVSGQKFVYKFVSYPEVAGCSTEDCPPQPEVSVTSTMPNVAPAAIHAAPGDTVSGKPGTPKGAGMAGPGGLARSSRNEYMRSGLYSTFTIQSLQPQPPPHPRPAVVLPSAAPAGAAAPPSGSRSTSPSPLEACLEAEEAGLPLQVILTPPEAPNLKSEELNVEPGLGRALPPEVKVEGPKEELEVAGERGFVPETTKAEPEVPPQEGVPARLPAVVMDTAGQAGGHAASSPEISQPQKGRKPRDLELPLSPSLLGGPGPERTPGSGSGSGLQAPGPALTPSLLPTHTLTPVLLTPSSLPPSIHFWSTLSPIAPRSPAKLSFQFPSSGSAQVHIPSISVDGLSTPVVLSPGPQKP
The note with it: protein: recombinant; tags: N-terminal GST; dsDNA, one strand shown. The method, boiled down:
as §1

A further assay deals with T3, GABPA (Homo sapiens, UniProt Q06546 1-454).
T3 sequence: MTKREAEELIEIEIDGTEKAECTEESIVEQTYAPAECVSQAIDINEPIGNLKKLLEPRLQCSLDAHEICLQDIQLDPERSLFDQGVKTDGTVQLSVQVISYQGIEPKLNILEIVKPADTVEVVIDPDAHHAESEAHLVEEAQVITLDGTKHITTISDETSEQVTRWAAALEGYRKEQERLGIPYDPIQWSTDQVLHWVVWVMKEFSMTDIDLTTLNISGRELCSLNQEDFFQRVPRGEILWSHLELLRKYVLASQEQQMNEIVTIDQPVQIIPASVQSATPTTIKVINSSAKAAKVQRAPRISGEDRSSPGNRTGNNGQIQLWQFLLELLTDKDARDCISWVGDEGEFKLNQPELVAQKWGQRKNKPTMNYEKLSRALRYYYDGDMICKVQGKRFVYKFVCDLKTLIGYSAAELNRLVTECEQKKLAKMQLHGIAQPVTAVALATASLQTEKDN
To be noted: protein: recombinant; tags: N-terminal GST; dsDNA, one strand shown. An outline of the steps: as §1

In the next assay the target is T4, ERG (Homo sapiens, UniProt P11308 1-479).
T4 sequence: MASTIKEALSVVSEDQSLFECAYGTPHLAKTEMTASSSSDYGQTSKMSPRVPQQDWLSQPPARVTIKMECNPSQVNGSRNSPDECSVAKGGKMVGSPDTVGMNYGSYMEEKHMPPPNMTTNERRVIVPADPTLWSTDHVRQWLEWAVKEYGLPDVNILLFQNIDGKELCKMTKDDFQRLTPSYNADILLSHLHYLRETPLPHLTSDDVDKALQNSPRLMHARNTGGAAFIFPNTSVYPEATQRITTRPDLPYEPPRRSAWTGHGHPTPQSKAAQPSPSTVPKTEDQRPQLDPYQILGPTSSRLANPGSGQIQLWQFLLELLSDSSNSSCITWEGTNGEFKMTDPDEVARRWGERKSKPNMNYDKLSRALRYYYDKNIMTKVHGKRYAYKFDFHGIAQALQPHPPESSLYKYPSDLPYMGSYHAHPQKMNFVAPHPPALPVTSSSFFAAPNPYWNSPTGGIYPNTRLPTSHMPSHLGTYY
To be noted: protein: recombinant; tags: N-terminal GST; dsDNA, one strand shown. An outline of the steps: as §1

In a further assay the target is ELF1 (Homo sapiens, UniProt P32519 1-619). The note with it: protein: recombinant; tags: N-terminal GST; dsDNA, one strand shown. The method, boiled down:
as §1

The target in a further assay is T5, EHF (Homo sapiens, UniProt Q9NZC4 1-300).
T5 sequence: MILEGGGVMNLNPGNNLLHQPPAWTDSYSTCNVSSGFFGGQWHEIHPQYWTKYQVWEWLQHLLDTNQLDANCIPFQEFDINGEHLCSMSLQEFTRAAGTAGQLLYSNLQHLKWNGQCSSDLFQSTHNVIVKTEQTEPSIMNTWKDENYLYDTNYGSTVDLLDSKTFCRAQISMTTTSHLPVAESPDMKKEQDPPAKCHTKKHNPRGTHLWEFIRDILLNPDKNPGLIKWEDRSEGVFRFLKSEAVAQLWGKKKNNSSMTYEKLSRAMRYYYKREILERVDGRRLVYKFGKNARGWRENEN
To be noted: protein: recombinant; tags: N-terminal GST; dsDNA, one strand shown. The method, boiled down:
as §1

The next assay has as its target SPI1 (Homo sapiens, UniProt P17947 1-270). To be noted: protein: recombinant; tags: N-terminal GST; dsDNA, one strand shown. An outline of the steps: as §1
In another assay the target is SPIB (Homo sapiens, UniProt Q01892 1-262). The note with it: protein: recombinant; tags: N-terminal GST; dsDNA, one strand shown. An outline of the steps: as §1
In another assay the target is T6, ELK3 (Homo sapiens, UniProt P41970 1-407).
T6 sequence: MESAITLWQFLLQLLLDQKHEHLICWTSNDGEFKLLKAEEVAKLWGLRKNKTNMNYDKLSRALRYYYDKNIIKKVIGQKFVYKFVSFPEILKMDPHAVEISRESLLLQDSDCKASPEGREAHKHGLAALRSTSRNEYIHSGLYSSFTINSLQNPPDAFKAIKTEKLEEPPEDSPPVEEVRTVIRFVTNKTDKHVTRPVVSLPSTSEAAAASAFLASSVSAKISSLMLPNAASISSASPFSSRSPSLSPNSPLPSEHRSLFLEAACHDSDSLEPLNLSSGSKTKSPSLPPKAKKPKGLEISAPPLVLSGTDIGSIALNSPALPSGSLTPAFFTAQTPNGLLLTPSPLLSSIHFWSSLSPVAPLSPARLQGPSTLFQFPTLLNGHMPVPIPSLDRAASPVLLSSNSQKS
The note with it: protein: recombinant; tags: N-terminal GST; dsDNA, one strand shown. An outline of the steps: as §1

The next assay has as its target T7, FEV (Homo sapiens, UniProt Q99581 1-238).
T7 sequence: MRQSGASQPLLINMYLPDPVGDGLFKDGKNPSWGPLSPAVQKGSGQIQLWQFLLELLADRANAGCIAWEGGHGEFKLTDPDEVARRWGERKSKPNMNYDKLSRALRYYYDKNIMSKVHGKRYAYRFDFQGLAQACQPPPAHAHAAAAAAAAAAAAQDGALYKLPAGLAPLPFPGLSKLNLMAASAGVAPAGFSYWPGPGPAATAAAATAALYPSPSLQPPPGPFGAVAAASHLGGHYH
To be noted: protein: recombinant; tags: N-terminal GST; dsDNA, one strand shown. The method, boiled down:
as §1

The next assay has as its target ETV5 (Homo sapiens, UniProt P41161 1-510). The note with it: protein: recombinant; tags: N-terminal GST; dsDNA, one strand shown. The method, boiled down:
as §1

The target in a further assay is HSF1 (Homo sapiens, UniProt Q00613 1-529). The note with it: protein: recombinant; tags: N-terminal GST; chain copies: 3; dsDNA, one strand shown. An outline of the steps: as §1
For the next assay, the target named is T8, SPIC (Homo sapiens, UniProt Q8N5J4 1-248).
T8 sequence: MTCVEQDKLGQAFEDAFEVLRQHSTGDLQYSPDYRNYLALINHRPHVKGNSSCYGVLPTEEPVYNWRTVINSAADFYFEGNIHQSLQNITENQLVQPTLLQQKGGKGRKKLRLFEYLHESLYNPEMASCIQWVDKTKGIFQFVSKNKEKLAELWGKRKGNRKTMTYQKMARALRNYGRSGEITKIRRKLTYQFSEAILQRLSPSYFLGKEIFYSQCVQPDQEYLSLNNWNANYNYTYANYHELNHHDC
To be noted: protein: recombinant; tags: N-terminal GST; dsDNA, one strand shown. The method, boiled down: as §1

A further assay deals with ELF4 (Homo sapiens, UniProt Q99607 1-663). To be noted: protein: recombinant; tags: N-terminal GST; dsDNA, one strand shown. An outline of the steps: as §1
Another assay addresses T9, ELK4 (Homo sapiens, UniProt P28324-2 1-405).
T9 sequence: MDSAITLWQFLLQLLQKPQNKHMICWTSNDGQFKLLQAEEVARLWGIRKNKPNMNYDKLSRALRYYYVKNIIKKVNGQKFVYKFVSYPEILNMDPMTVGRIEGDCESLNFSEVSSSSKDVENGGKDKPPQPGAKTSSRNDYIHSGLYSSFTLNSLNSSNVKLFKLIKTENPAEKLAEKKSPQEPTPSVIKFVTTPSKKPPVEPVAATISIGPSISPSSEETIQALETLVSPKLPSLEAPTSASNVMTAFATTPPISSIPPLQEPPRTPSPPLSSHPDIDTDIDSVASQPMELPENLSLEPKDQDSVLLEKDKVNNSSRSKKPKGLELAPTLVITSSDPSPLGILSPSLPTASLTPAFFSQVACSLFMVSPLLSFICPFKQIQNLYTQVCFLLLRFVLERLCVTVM
To be noted: protein: recombinant; tags: N-terminal GST; dsDNA, one strand shown. An outline of the steps: as §1

For another assay, the target named is T10, ETV2 (Homo sapiens, UniProt O00321 1-342).
T10 sequence: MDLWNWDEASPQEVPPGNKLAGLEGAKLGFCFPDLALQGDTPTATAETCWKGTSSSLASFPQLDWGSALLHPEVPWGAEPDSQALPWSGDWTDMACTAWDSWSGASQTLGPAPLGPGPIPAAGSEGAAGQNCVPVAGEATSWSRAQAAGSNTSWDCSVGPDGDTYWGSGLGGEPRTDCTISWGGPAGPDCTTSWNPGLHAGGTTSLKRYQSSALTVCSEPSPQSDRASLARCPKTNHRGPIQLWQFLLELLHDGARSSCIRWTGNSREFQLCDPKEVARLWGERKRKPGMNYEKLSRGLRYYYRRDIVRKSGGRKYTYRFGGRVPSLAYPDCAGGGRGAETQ
The note with it: protein: recombinant; tags: N-terminal GST; dsDNA, one strand shown. The method, boiled down: as §1

In the next assay the target is T11, ELF3 (Homo sapiens, UniProt P78545 1-371).
T11 sequence: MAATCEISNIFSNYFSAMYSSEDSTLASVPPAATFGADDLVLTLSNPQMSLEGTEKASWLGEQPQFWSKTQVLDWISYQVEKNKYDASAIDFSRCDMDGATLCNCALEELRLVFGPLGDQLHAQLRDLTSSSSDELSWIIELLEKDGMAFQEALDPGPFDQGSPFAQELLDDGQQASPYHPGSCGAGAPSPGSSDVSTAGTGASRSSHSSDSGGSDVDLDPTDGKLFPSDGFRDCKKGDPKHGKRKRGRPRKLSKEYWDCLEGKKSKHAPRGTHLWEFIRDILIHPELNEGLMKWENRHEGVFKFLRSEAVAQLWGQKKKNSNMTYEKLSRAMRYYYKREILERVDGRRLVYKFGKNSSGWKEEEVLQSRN
To be noted: protein: recombinant; tags: N-terminal GST; dsDNA, one strand shown. The method, boiled down:
as §1

In the next assay the target is CRX (Homo sapiens, UniProt O43186 1-299). The note with it: protein: recombinant; tags: N-terminal GST; dsDNA, one strand shown. The method, boiled down: as §1
Another assay deals with ETV1 (Homo sapiens, UniProt P50549 1-477). The note with it: protein: recombinant; tags: N-terminal GST; dsDNA, one strand shown. An outline of the steps:
as §1

Chain of SPIB (Q01892 whole entry): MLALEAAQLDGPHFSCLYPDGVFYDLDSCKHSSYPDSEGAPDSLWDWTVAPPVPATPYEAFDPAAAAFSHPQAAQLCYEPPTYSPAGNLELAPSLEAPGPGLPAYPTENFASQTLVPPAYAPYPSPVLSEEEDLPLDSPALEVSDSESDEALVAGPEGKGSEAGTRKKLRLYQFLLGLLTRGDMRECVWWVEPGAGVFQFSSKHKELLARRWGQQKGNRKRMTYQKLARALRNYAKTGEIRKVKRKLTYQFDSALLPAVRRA
Chain of ELF4 (Q99607 whole entry): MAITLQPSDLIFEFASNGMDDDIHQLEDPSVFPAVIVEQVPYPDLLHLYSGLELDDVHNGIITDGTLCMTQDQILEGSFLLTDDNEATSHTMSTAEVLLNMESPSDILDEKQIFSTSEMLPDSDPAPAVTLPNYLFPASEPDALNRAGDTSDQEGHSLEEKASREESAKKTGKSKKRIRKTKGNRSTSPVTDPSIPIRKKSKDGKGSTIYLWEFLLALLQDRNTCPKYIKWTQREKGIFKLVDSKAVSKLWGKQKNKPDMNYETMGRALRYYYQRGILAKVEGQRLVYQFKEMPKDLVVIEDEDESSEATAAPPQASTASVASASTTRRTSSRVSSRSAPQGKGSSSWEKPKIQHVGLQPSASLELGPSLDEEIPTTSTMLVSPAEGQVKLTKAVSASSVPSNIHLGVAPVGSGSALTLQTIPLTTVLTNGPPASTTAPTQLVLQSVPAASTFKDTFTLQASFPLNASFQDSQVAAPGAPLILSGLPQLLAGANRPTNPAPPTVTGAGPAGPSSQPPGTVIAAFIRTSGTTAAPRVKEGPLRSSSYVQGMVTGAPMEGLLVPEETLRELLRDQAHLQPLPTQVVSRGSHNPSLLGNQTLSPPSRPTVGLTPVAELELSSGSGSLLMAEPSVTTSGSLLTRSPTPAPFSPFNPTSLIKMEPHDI
Chain of ETV1 (P50549 whole entry): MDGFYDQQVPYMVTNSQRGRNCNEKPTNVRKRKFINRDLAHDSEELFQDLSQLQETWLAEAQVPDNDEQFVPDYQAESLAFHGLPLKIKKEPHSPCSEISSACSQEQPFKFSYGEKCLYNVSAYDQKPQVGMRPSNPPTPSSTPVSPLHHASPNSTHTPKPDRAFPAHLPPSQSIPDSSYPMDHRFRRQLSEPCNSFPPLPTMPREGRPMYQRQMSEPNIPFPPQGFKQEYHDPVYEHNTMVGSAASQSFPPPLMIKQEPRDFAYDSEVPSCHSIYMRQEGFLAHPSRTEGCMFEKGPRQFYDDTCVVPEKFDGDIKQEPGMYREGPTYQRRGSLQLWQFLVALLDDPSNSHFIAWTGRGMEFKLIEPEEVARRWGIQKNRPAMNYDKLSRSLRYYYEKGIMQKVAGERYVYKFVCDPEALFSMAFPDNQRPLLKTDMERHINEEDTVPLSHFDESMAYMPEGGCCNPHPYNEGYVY
Chain of ETV5 (P41161 whole entry): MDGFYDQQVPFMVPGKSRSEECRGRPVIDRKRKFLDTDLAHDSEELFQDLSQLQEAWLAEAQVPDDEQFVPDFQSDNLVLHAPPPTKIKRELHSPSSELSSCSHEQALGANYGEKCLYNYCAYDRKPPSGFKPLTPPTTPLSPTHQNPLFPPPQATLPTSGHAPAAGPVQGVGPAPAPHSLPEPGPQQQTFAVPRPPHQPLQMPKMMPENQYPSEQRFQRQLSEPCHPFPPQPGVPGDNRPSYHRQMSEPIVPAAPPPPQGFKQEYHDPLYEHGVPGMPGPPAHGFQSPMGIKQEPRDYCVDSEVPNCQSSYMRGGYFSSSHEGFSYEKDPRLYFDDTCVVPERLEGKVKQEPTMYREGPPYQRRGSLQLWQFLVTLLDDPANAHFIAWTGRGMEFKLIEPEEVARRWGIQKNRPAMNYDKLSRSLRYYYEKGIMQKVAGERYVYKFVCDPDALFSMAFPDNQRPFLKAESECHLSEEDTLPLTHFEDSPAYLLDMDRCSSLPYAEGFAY
Chain of ELF1 (P32519 whole entry): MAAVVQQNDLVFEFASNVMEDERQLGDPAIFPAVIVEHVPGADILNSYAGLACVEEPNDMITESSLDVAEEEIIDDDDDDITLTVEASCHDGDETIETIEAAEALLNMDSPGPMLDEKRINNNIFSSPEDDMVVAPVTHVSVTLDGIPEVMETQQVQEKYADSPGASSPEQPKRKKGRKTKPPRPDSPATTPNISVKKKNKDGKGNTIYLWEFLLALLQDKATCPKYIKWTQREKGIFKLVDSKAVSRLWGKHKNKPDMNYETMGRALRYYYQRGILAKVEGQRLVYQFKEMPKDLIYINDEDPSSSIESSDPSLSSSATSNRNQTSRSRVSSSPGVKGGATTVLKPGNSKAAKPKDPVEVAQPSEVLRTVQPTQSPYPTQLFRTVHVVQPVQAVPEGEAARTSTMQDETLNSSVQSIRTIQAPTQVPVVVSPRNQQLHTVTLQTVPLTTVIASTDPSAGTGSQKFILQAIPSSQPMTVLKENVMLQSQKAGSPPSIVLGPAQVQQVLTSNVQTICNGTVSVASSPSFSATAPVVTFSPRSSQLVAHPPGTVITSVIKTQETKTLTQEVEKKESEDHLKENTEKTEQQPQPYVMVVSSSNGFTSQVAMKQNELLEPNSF
Chain of HSF1 (Q00613 whole entry): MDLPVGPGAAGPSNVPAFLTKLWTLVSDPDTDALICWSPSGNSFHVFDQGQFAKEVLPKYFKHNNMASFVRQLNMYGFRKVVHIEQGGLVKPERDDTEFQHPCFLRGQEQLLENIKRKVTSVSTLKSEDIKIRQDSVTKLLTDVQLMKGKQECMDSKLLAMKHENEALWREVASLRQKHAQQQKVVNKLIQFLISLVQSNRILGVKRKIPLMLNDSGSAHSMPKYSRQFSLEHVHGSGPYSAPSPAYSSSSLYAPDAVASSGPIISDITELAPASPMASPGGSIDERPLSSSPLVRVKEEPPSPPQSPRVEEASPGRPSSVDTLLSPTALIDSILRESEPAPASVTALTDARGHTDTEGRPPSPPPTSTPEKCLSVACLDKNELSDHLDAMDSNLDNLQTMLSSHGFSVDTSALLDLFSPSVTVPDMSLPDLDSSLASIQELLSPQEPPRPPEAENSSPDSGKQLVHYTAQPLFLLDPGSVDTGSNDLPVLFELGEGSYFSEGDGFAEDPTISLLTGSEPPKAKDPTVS
Chain of CRX (O43186 whole entry): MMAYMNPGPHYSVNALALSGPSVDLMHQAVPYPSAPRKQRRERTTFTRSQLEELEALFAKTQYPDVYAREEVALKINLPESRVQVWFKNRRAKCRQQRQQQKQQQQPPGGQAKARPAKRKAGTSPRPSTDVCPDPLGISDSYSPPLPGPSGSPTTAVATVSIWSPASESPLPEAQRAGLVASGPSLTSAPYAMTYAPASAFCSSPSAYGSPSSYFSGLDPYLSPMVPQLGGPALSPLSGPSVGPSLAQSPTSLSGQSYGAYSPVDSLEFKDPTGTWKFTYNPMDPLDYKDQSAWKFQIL

Consider ATATTG, for which the binding signal with FLI1 is 1.25 fold enrichment (6-mer frequency, TF over GST control); with ELK1 it was 1.31 fold enrichment (6-mer frequency, TF over GST control); with GABPA, 1.32 fold enrichment (6-mer frequency, TF over GST control); with ERG, 1.25 fold enrichment (6-mer frequency, TF over GST control); with ELF1, 1.31 fold enrichment (6-mer frequency, TF over GST control); with EHF, 1.3 fold enrichment (6-mer frequency, TF over GST control). Moreover, the binding signal in the assay with SPI1 was 1.28 fold enrichment (6-mer frequency, TF over GST control); with SPIB it was 1.28 fold enrichment (6-mer frequency, TF over GST control); in the assay with ELK3, 1.29 fold enrichment (6-mer frequency, TF over GST control); in the assay with FEV, 1.33 fold enrichment (6-mer frequency, TF over GST control); in the assay with ETV5 it was 1.37 fold enrichment (6-mer frequency, TF over GST control); with HSF1, 1.19 fold enrichment (6-mer frequency, TF over GST control). Besides, the binding signal is 1.41 fold enrichment (6-mer frequency, TF over GST control) with SPIC; 1.37 fold enrichment (6-mer frequency, TF over GST control) with ELF4; 1.24 fold enrichment (6-mer frequency, TF over GST control) with ELK4; 1.48 fold enrichment (6-mer frequency, TF over GST control) in the assay with ETV2; 1.25 fold enrichment (6-mer frequency, TF over GST control) with ELF3; 1.28 fold enrichment (6-mer frequency, TF over GST control) with CRX. In the assay with ETV1, the binding signal is 1.32 fold enrichment (6-mer frequency, TF over GST control).
